OTUD3 block: inhibitors of human OTUD3 deubiquitinase; OTU domain-containing protein 3 (Homo sapiens), Q5T2D3; purified OTUD3, Ub-rhodamine fluorescence, 2 h; inhibition, % at 25 µM; 0.7% of 47,000 active; AID 1645858, 2021
USP30 block: inhibitors of human USP30 deubiquitinase; Ubiquitin carboxyl-terminal hydrolase 30 (Homo sapiens), Q70CQ3; purified USP30, Ub-rhodamine cleavage fluorescence; AID 1645860, 2021; inhibition, % at 25 µM; 5.3% of 47,000 active
Target sequence (Q70CQ3 whole entry, looked up): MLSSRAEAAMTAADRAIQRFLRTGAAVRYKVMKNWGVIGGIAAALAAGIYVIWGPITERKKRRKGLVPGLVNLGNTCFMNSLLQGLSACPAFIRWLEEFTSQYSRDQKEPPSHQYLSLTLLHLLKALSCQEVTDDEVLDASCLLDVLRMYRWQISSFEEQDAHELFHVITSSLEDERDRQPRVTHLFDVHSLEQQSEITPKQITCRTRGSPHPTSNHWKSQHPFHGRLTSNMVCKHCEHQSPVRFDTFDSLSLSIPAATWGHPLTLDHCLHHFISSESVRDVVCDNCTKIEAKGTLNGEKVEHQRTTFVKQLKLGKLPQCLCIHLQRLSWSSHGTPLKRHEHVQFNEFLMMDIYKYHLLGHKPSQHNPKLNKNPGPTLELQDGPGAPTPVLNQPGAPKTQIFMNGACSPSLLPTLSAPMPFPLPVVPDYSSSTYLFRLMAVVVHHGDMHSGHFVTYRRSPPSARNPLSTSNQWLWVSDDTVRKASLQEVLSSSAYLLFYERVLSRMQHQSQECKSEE
USP28 block: inhibitors of human USP28 deubiquitinase; Ubiquitin carboxyl-terminal hydrolase 28 (Homo sapiens), Q96RU2; purified USP28, Ub-rhodamine cleavage fluorescence, 30 min; inhibition, % at 25 µM; 3% of 47,000 active
USP17 inh: inhibitors of human USP17 deubiquitinase; inhibition, % at 50 µM; purified USP17, Ub-rhodamine cleavage fluorescence, 3 h; AID 1645855, 2021; 6.5% of 47,000 active
The depositor's hits bear a star; · = no result shown. An excerpt weighted towards active compounds, which were near 12% of everything screened. Cut-off read from the data, not from the text of the source: active = inhibition above about 30%; inactive = the rest.

SMILES	OTUD3 block	USP30 block	USP28 block	USP17 inh
CC(C)CC1Nc2ccc(C(=O)NCCCN3CCCC3)cc2NC1=O (stereo not drawn)	-1.1	4.9	0.0	38.3*
COc1cccc(N2CCN(C(=O)c3noc4c3CCc3sccc3-4)CC2)c1	3.8	6.0	5.1	-1.4
O=C1C(NS(=O)(=O)Cc2ccccc2F)CCN1c1ccccc1 (stereo not drawn)	8.3	9.2	12.8	11.6
COC(=O)c1sccc1Oc1ccc2c(C(F)(F)F)cc(C(F)(F)F)nc2n1	7.0	23.4	8.9	17.6
CCCOC(=O)c1ccc(NC(=O)c2cccc(S(=O)(=O)N(C)c3ccc(OC)cc3)c2)cc1	-13.2	-22.1	3.1	-2.4
O=S(=O)(c1ccc2c(c1)OCCO2)N(Cc1ccccc1)Cc1nnc(-c2ccccc2)o1	21.5	74.3*	23.4	·
Cc1cc(=O)n(CC(=O)Nc2ccccc2)c(-c2ccc(F)cc2)n1	7.5	10.5	5.4	19.3
COc1ccc(CSc2nnc(-c3ccccn3)n2-c2ccc(OC)cc2)cc1	7.0	37.6*	10.0	5.8
COc1ccc(C2(C(=O)N3CCC4(CC3)NC(=O)c3ccccc3N4)CCCC2)cc1	-9.3	-7.1	-4.2	-5.7
O=C(CCn1cnc2c(cnn2-c2ccccc2)c1=O)N1CCCCC1	-11.9	-2.4	-16.9	-5.9
COc1ccc(S(=O)N2CCN(c3ccccc3F)CC2)c(OC)c1C (stereo not drawn)	7.0	12.5	4.5	0.6
CC(C)C(=O)N1C[C@H]2CN(C(=O)c3cscn3)C[C@H]2C1	11.7	13.1	6.2	14.9
O=C(COC(=O)c1ccc(NS(=O)(=O)c2ccc3c(c2)OCCO3)cc1)NCc1ccc(Cl)cc1	-18.1	50.4*	74.5*	18.1
CCCCCCCCCCCCCCCc1cc(O)cc(O)c1	-5.5	1.8	-16.7	30.0*
Cc1ccc(-c2ncc(C(=O)Nc3ccc(F)cc3)c(-c3ccncc3)n2)cc1	-122.1	-226.1	-106.7	-58.1
CCOc1ccc(CCNC(=O)c2cc(Nc3ccccc3C)nc3ccccc23)cc1OCC	13.2	56.2*	41.2*	57.7*
COC1=C2C[C@@H](C)C[C@H](OC)[C@H](O)[C@@H](C)/C=C(\C)[C@H](OC(N)=O)[C@@H](OC)/C=C\C=C(/C)C(=O)NC(=CC1=O)C2=O	0.1	-5.4	6.3	-1.7
COc1ccccc1CNCc1c(C(=O)O)n(Cc2ccc(F)cc2Cl)c2cc(C)ccc12	9.3	18.3	7.6	20.2
CCc1ccccc1NC(=O)Cn1c(=O)n(C2CC2)c(=O)c2nscc21	5.8	-1.3	5.3	6.9
O=C(Cc1cccc2ccccc12)NC1CCCc2ccccc21 (stereo not drawn)	-7.8	7.0	0.2	4.1
CC(C)NC(=O)[C@H](Cc1ccccc1)NC(=O)N1CCn2c1nc1ccccc12	11.8	62.4*	16.7	33.1*
COc1ccc2c(C)cc(SCC(=O)Nc3nsc(-c4ccc(C)cc4)n3)nc2c1	47.0*	82.2*	54.9*	59.9*
O=C(CCn1c(=O)c2ccccc2n(CC(=O)Nc2ccc3c(c2)OCCO3)c1=O)NCCc1ccccc1	-3.9	3.8	-2.0	48.5*
O=C(CCN1C(=O)c2ccccc2S1(=O)=O)Nc1ccccc1C(=O)O	-1.3	-2.8	-5.8	-17.8
O=C(NCc1ccc2c(c1)CCO2)c1ccc2nsnc2c1	13.5	0.0	29.2	1.5
SMILES	OTUD3 block	USP30 block	USP28 block	USP17 inh
O=C(c1ccco1)N1CCN=C1SCc1ccccc1F	8.8	-2.7	74.7*	-12.5
O=C(NC1CC1)N1CCC2(CC(=O)N(c3cccnc3)C2)C1 (stereo not drawn)	-7.5	·	·	-22.7
CCS(=O)(=O)c1ccccc1C(=O)Nc1ccc2sc(C)nc2c1	7.0	5.5	54.7*	4.7
Cc1ccc(NC(=O)CSc2nnc(Cc3cccc4ccccc34)n2C)c(C)c1	12.0	27.1	48.9*	38.8*
CCN1CCCC1CNC(=O)Cn1ncn2nc(-c3ccc(OC)cc3)cc2c1=O (stereo not drawn)	-0.4	-13.3	-6.6	16.5
Cc1cccc(NS(=O)(=O)c2cc3[nH]c4c(c3cc2C)C(=O)CC(C)(C)C4)c1	-4.3	20.2	4.0	36.4*
CCCc1nc2sc3c(NCCN4CCOCC4)ncnc3c2c2c1CCC2	-2.2	-23.8	80.5*	-11.3
Clc1ccccc1Cn1c(/C=C/c2ccccc2)nc2ccccc21	12.2	-12.1	22.8	20.0
O=C(CCC(=O)N(c1ccccc1)c1ccccc1)Nc1ccc(F)cc1	-1.1	5.5	6.4	-4.9
COc1cc(=O)c(C(=O)Nc2ccc(C#N)cc2)nn1-c1cccc(F)c1	-1.8	-0.1	42.8*	64.5*
Cc1ccccc1CN1CCCN(CC(=O)Nc2ccccc2)S1(=O)=O	1.1	14.2	6.1	-4.5
COc1ccc(CNC(=O)c2cccc(N3C(=O)N4CCc5c([nH]c6ccccc56)[C@@]4(C)C3=O)c2)cc1	-14.6	0.0	-6.5	-0.4
Cc1cc(NC(=O)c2nnn(-c3ccc(Cl)cc3)c2C)no1	11.1	17.4	6.5	9.4
COc1ccc(CCNC(=O)CSc2nnc(NC(=O)c3ccccc3OC)s2)cc1OC	21.6	31.9*	12.3	9.3
CCc1ccc(-n2nc(C)c3c2NC(=O)CC3C(=O)c2ccc3c(c2)OCCO3)cc1 (stereo not drawn)	-5.6	-1.6	-0.1	56.8*
O=c1c(OC2O[C@H](CO)[C@H](O)[C@H](O)[C@H]2O)c(-c2ccc(O)cc2)oc2cc(O)cc(O)c12 (stereo partly drawn)	34.1*	-18.3	-16.7	21.3
O=C(Cn1c(=O)n(-c2ccc(F)cc2)c2ncccc21)N1CCC2(CC1)OCCO2	-0.9	0.5	-7.8	7.5
Cc1cc(C)c2c(n1)sc1c(=O)n(CC(=O)Nc3cccc(Cl)c3)cnc12	-0.5	-49.7	-2.6	41.0*
COc1ccc(NC(=O)c2nnn(-c3ccccc3C)c2C)cc1OC	-11.4	-16.2	72.2*	3.3
Cc1ccc2c(=O)c(C(=O)Nc3ccc(F)cc3)cn(CC(=O)NC3CCCC3)c2n1	-7.4	-47.0	-17.7	·
COc1ccc(OC)c(NC(=O)c2cc3c(OC)cccc3[nH]2)c1	-3.3	-45.2	0.0	7.1
COc1ccccc1C1=NC(c2ccc(C)cc2)N=C1C (stereo not drawn)	5.4	24.2	5.6	31.7*
CC(C)Cc1nc2sc3c(NCCN4CCOCC4)ncnc3c2c2c1CCC2	-15.3	-63.6	82.2*	-12.7
c1ccc(CNc2ccc(-c3ccccc3)nn2)cc1	15.6	45.1*	37.0*	28.4
O=C(OCC(=O)N1CCC(Cc2ccccc2)CC1)c1ccc(N2CCCC2=O)cc1	2.7	9.4	43.1*	4.2
CC(NC(=O)c1c(O)c2cnn(Cc3ccccc3)c2[nH]c1=O)c1ccccc1 (stereo not drawn)	-7.1	-145.1	-0.6	11.9
O=C(O)CN=C1NC(=O)/C(=C\c2ccc3c(c2)OCO3)S1	-4.3	-2.3	-3.9	-4.9
CCOC(=O)c1c(C)[nH]c(C)c1S(=O)(=O)N1CCc2ccccc2C1	-2.5	-27.3	5.9	-3.6

Screens (PubChem BioAssay)
